Only some compounds are listed: those with a hit (about 3.8% of all), similar ones and a draw of the others.
TGFb SMAD3 inh: TGF-b pathway inhibition; HepG2 CAGA-GFP TGF-b/SMAD3 reporter, GFP fluorescence, 18 h; TGF-beta stimulated, 500 pg/mL final; Potency, µM (doses to about 46.1 µM), inactives show at the highest dose activity, negative = inhibition, usual class: inhibitors; hit rate 1.2% among 410,000; AID 588855; also: % is scaled to controls: 0 for no effect and ±100 for the full control effect; nearly all actives have a fitted effect of over 65% in size
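HEPG2 CAGA-GFP reporter cells (1000/well, DMEM with 1% FBS) received compounds, then recombinant TGF-beta at 500 pg/mL final for 18 hours at 37 degrees C. Per-cell GFP summed per well was normalised to unstimulated and stimulated DMSO controls before curve fitting.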
A549 tox-1: kills or reduces viability of A549 cells in Nrf2 counter-screen. AID 504648. A549 ARE-Fluc cells, CellTiter-Fluor viability, 18-24 h. Potency, µM (titrated, usually from 46 µM), for the others: top-dose activity change, negative = cytotoxicity, usual class: inhibitors. hit rate 0.16% among 390,000; also: % is scaled to controls: 0 for no effect and ±100 for the full control effect
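Cytotoxicity counterscreen: CellTiter-Fluor fluorescence was measured in A549 ARE_Fluc cells after 18-24 h of compound exposure in a concentration series. The subsequent BugLite luminescent read reports ARE-luciferase activity.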
Nrf2 block: Nrf2 pathway inhibition; AID 504444; Potency, µM (titrated, usually from 46 µM), inactives show at the top dose activity change, negative = inhibition, usual class: inhibitors; hit rate 2.1% among 360,000; A549 ARE-Fluc reporter, luciferase luminescence, 18-24 h; also: % is scaled to controls: 0 for no effect and ±100 for the full control effect; nearly all actives have a fitted effect of over 60% in size
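Nrf2 function is reported as luminescence of an ARE-controlled luciferase in A549 cells. Compounds were tested at several concentrations, and a CellTiter-Fluor read on the same wells flagged cytotoxicity.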
HepG2 viability: kills HepG2 cells in TGF-b inhibitor counter-screen; Potency, µM (doses to about 46.1 µM), inactives show at the highest dose activity change, negative = cytotoxicity, hits mostly cytotoxic; AID 588856; HepG2 CAGA-GFP viability, ATP luminescence, 18 h; hit rate 0.76% among 410,000
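CellTiter-Glo luminescence gave cytotoxicity after 18 hours at 37 degrees C. The cells were HepG2 CAGA-GFP in 1% FBS DMEM, stimulated with 500 pg/mL TGF-beta after compound addition. %Activity was normalised to no-cell wells (complete cell-killing) and DMSO (no toxicity), and curves were fitted and classified.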
ATXN2 expr inh: reduces ATXN2 reporter expression in HEK-293 cells | HEK-293 ATXN2-luciferase reporter, luminescence, 24 h | Potency, µM (doses to about 57 µM), for inactives: at the top dose activity change, negative = inhibition, hits mostly inhibitors | hit rate 0.72% among 360,000 | AID 1745845; also: % is scaled to controls: 0 for no effect and ±100 for the full control effect; nearly all actives have a fitted effect of over 55% in size
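ATXN2-luciferase reporter cells (luciferase flanked by upstream and downstream ATXN2 gene portions) were treated 24 h at 37 °C with compounds at up to 57 uM. SteadyGlo luminescence gave expression; GF-AFC fluorescence gave viability.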
S2 tox: viability counter-screen for ATXN expression inhibitors. hit rate 0.49% among 400,000. AID 651635. S2 cells (HEK-293 line with an ATXN2-luciferase reporter) viability, CellTiter-Fluor protease fluorescence, 24 h. Potency, µM (doses to about 56.7 µM), hits mostly cytotoxic; also: nearly all actives have a fitted effect of over 40% in size
FLuc counter 3: counter-screen for Nrf2 inhibitors: firefly luciferase enzyme inhibition | shares compounds with Nrf2 block | purified firefly luciferase, luminescence inhibition | hit rate 4% among 1,400 | AID 720522 | Potency, µM (doses to about 57.5 µM), inactives show at the highest dose activity change, negative = inhibition, usual class: inhibitors; also: % is scaled to controls: 0 for no effect and ±100 for the full control effect; nearly all actives have a fitted effect of over 65% in size
Target sequence (P08659 whole entry, looked up): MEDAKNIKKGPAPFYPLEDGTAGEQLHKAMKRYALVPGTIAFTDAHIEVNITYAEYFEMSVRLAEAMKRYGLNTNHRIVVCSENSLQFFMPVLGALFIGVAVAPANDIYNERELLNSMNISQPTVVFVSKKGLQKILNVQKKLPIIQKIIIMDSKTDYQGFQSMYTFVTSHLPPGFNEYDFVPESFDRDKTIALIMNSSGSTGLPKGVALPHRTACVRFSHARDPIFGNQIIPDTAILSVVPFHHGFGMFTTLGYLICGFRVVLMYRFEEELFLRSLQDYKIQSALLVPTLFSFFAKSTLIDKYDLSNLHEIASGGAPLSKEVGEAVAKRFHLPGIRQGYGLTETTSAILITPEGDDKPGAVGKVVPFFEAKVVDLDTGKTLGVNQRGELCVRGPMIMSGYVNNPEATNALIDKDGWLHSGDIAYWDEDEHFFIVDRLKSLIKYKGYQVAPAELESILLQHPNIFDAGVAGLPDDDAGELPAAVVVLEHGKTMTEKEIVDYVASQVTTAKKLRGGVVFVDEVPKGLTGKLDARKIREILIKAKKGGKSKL
A549 tox-2: toxic to A549 ARE-Fluc cells in Nrf2 counterscreen; shares compounds with Nrf2 block; A549 ARE-Fluc cells, cytotoxicity counterscreen; Potency, µM (top dose mostly 46.1 µM), inactives show top-dose activity change, negative = cytotoxicity, most hits filed as inhibitors; hit rate 2% among 1,400; AID 720523;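 also: cells exposed to compounds for 18 to 24 hours; % is scaled to controls: 0 for no effect and ±100 for the full control effect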
Nrf2 ARE inh: reduces Nrf2 ARE reporter signal in A549 cells; A549 ARE-firefly luciferase reporter, luminescence; hit rate 74% among 1,400; shares compounds with Nrf2 block; Potency, µM (highest dose often 46.1 µM), for the others: top-dose activity change, negative = inhibition, actives largely listed as inhibitors; also: % is scaled to controls: 0 for no effect and ±100 for the full control effect; nearly all actives have a fitted effect of over 65% in size
Active calls of the source: *; i = inactive; ? = inconclusive; . = not tested or not shown; ! = not confirmed by another sample; [ ] = remark or other dose. Calls follow the shape of the dose curve; as a rule, active = well fitted curve in the direction sought with a large enough effect; inconclusive = small, poorly fitted or top-dose-only effect, or another doubt; inactive = no such curve, though single readings can be large; an effect the other way counts as inactive or inconclusive. Potency is read from the fitted curve at half-maximal effect.

SMILES	TGFb SMAD3 inh	A549 tox-1	Nrf2 block	HepG2 viability	ATXN2 expr inh	S2 tox	FLuc counter 3	A549 tox-2	Nrf2 ARE inh
CCOC(=O)c1cccc(NC(=O)c2cnc(N3CCCCC3)c3ccccc23)c1	?	-6%	.	-21%	.	.	.	.	.
CCCCCCCCCCCCCCCC[n+]1ccccc1	16µM*	?	8.2µM*	20µM*!	32µM*!	20µM*	-14%	-12%	8.2µM*
CCOC(=O)c1ncn2c1CN(C)C(=O)c1cc(F)ccc1-2	15%	-8%	2.1µM*	-22%	2%	i	3%	-8%	7.3µM*
Cc1ccc(C(=O)Nc2c(C(=O)Nc3ccc(C)c(C)c3)sc3nc(C)cc(C)c23)cc1	-3%	-12%	?	1%	132%	i	.	.	.
O=C(Nc1ccc2nc(SCC(=O)N3CCOCC3)sc2c1)c1ccc(Cl)cc1	?	-8%	-19%	-24%	.	.	.	.	.
CC(=O)OC(C)(C)/C=C/C(=O)C(C)(O)C1[C@H](O)C[C@@]2(C)C3CC=C4C(CC[C@@H](O)C4(C)C)[C@]3(CO)C(=O)C[C@]12C (stereo partly specified)	?	0.26µM*	0.23µM*	-17%	?	?	3%	?	0.16µM*
CCCOc1ccc(N2C(=O)CC(N3CCC(O)(c4cccc(C(F)(F)F)c4)CC3)C2=O)cc1 (stereo unspecified)	-14%	-7%	.	21%	-21%	?	.	.	.
CC[C@@H](O)C[C@H]1CCC[C@@]2(C[C@@H]3OC(=O)/C=C/[C@@](C)(O)[C@@H](O)[C@H](C)[C@@H](O)[C@H](OC4CCC(N(C)C)C(C)O4)[C@@H](O)[C@](C)(O)CCCCC/C=C/[C@@H]4CC(C)(C)O[C@@]4(O)C[C@H](O2)[C@H]3C)O1 (stereo partly specified)	-67%	?	0.0058µM*	-19%	?	.	0%	?	0.0073µM*
CN[C@]1(c2ccccc2Cl)CCCCC1=O	.	.	.	.	.	i	.	.	.
COc1cccc(C(=O)N/N=C(/c2ccccc2)c2ccccn2)c1	?	?	10µM*	-33%	4µM*	10µM*	.	.	.
N#Cc1cc2c(nc1SCC(=O)Nc1ccc(Cl)c(C(F)(F)F)c1)C1CCN2CC1	?	-19%	7.3µM*	-7%	.	.	-1%	-30%	7.3µM*
CCN(CC)c1ccc(CNCCc2ccccc2F)cc1	-10%	?	0%	-21%	-24%	?	.	.	.
CC1CCCN(c2ccc(C(=O)N3CCC4(CC3)OCCO4)cc2[N+](=O)[O-])C1 (stereo unspecified)	?	-7%	3%	-40%	-6%	i	.	.	.
CC(=O)c1cn(Cc2ccccc2C#N)c2ccccc12	-21%	?	1µM*	-10%	.	i	3%	-12%	-34%
